PfM18AAP inh: PfM18AAP enzyme inhibition | recombinant PfM18AAP, H-Glu-NHMec fluorogenic cleavage | inhibition, % at 7.35 µM | AID 1822 | 290,000 compounds, 1.2% hits;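 active = inhibition above the campaign mean inhibition over all tested compounds plus 3 SD, cut at about 28% in these data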
UHRF1 MBD2 ctr: UHRF1 methyl-DNA binding inhibition | UHRF1 binding to methylated oligo, TR-FRET | inhibition, % at 4.4 µM | AID 687016 | 370,000 compounds, 0.75% hits; in the data active = inhibition above about 21%;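 also: UHRF1 SRA domain binding a hemimethylated CpG hairpin DNA probe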
MBD2 DNA inh: inhibitors of human MBD2 binding to methylated oligonucleotide. 370,000 compounds, 0.31% hits. TR-FRET. AID 686964. Q9UBB5. inhibition, % at 4.4 µM; in the data active = inhibition above about 13%
Target sequence (Q9UBB5 whole entry, looked up): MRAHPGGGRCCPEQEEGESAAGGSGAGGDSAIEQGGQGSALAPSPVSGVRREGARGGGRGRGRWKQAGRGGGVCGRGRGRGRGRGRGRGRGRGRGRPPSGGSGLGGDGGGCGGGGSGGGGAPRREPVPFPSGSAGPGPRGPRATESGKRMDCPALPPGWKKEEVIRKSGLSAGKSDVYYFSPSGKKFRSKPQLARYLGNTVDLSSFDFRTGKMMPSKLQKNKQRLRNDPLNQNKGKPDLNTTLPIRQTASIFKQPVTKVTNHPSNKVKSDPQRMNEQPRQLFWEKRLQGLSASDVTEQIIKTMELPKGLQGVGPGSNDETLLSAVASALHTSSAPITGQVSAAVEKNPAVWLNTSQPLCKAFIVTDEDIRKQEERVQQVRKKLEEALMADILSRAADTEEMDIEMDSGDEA
PfG6PD inh: PfG6PD (Plasmodium falciparum) enzyme inhibition | PfGluPho enzyme, NADPH resazurin-diaphorase fluorescence | inhibition, % at 20 µM | 350,000 compounds, 0.78% hits | AID 504690;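 active = inhibition reaching at least a set limit at 20 µM in the primary screen, cut at about 59% in these data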
PRMT1 FP inh: PRMT1 (human) inhibition, primary screen; Q99873; recombinant PRMT1, activity-based probe fluorescence polarization; inhibition, % at 2.79 µM; 370,000 compounds, 1.3% hits;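 active = inhibition above about 21% made by adding two undisclosed values, limit read from the data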
PRMT1 inh conf: confirmation of human PRMT1 inhibitors | 3,300 compounds, 42% hits | shares compounds with PRMT1 FP inh | AID 687036 | inhibition, % at 2.79 µM | recombinant His-PRMT1, activity-based probe fluorescence polarization;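 active = mean inhibition across replicates above the hit cutoff derived for the earlier primary screen, cut at about 22% in these data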
Hits are given with their value; n = inactive; x = not tested or not shown; ! = a repeat was not active. Only some compounds are listed: those with a hit (about 3.3% of all), similar ones and a draw of the others.

SMILES	PfM18AAP inh	UHRF1 MBD2 ctr	MBD2 DNA inh	PfG6PD inh	PRMT1 FP inh	PRMT1 inh conf
Cc1cc(C)cc(N2C(=O)c3nccnc3C2=O)c1	n	n	n	n	n	x
Cn1cnc([N+](=O)[O-])c1S(=O)(=O)c1ccc(Cl)cc1	n	n	n	n	44	n
Cc1sc2c3ccsc3ccc2[n+]1C	30	n	n	n	67	59
CC(C)C(=O)N[C@H]1[C@H](O)CCC[C@]12C(=O)N(Cc1ccccc1)c1ccccc12	x	n	n	x	n	x
NS(=O)(=O)c1cccc(NC(=O)CSc2nc3ccccc3c(=O)n2Cc2ccco2)c1	x	n	n	n	79.9	n
COCCCNC(=S)N/N=C/c1ccc(O)cc1	n	n	n	n	n	x
CCNC(=S)NNC(=O)c1cnccn1	x	n	n	x	n	x
CCN(CC)C(=O)CSc1nc2c(sc(=S)n2-c2ccccc2)c(=O)n1Cc1ccco1	n	n	n	n	25	n
CC(C)(C)OC(=O)NCCCCCc1nnc(SCc2ccccc2)o1	n	n	n	n	81.3	n
CCCCCNC(=O)C(c1ccccc1F)n1c(=O)c(-c2ccco2)nc2ccccc21 (stereo not drawn)	x	n	n	x	31	25
COc1ccc(-n2c(SCC(=O)Nc3ccc(Cl)cc3)nc(O)c(Cc3ccccc3)c2=O)cc1	n	n	n	n	34.1	31.6
O=C(CSC1=Nc2ccccc2C2CC=NN12)NCc1ccco1 (stereo not drawn)	x	n	n	n	n	x
O=C(O)CN1C(=O)C2C3CC(C2C1=O)C1C(c2ccccc2)c2sc(=O)[nH]c2SC31 (stereo not drawn)	n	n	n	n	29	29
CC(=O)N1c2ccc(S(=O)(=O)NCC3CCC(C(=O)NC4CCCCC4C)CC3)cc2CC1C (stereo not drawn)	n	n	n	n	n	x
CN(C)S(=O)(=O)c1cccc(C(=O)N/N=C\c2ccccc2[N+](=O)[O-])c1	x	n	n	x	n	x
COC(=O)Nc1ccc(SCC(=O)c2ccccc2)cc1	n	n	n	n	26	n
CCCc1cc(=O)[nH]c(SCC(=O)Nc2c(C)cccc2C)n1	n	x	x	n	x	x
Cc1[nH][nH]c(=O)c1C(c1ccc(O)c(Br)c1)c1c(C)[nH][nH]c1=O	n	n	n	n	n	x
O=C1CC(N2CCSCC2)C(=O)N1c1ccccc1 (stereo not drawn)	n	n	n	n	n	x
O=C(O)C1=C(C2CCCCC2)C(=O)c2ccccc21	x	n	n	n	n	x
CCOC(=O)c1sc(NC(=O)CCc2ccccc2)nc1C	n	n	n	n	n	x
COc1ccc(S(=O)(=O)Nc2cc(Sc3ncn[nH]3)c(O)c3ccccc23)cc1	50	n	n	x	96	87
COCCN(C(=O)CSc1nn(-c2ccc(F)cc2)c(=S)s1)c1c(N)n(CC(C)C)c(=O)[nH]c1=O	x	n	n	n	n	x
COc1cc2c(cc1O)CC[n+]1cc3c(OC)c(OC)ccc3cc1-2	n	n	n	n	n	x
CSc1ccccc1NC(=O)CN(C)Cc1c(O)ccc2ccccc12	n	n	n	n	39	30
SMILES	PfM18AAP inh	UHRF1 MBD2 ctr	MBD2 DNA inh	PfG6PD inh	PRMT1 FP inh	PRMT1 inh conf
N#CC[C@H](c1ccccc1)N1CCN(Cc2ccccc2)CCC1=O	n	n	n	n	n	x
C[C@@H]1ON(C)[C@H]2C[C@H]3c4cc(-c5cccc(Cl)c5)ccc4CCN3C[C@@H]12	x	n	n	x	n	x
Cc1cc(O)cc(C)c1Cl	x	n	n	n	n	x
CC(C)(C)c1ccc(C(=O)N/C(=C\c2ccco2)C(=O)Nc2ccccc2C(=O)O)cc1	n	n	n	n	45.9	n
Nc1cc2sc(-c3ccc(C(=O)O)cc3)nc2cc1Cl	n	n	n	n	n	x
O=C(CSc1nc(O)cc(=O)[nH]1)N1CCCc2ccccc21	n	n	n	n	26	n
N#Cc1c(N)sc(=S)c2c1CCCC2	n	n	n	n	28	n
CCc1cc2c(=O)n(Cc3ccco3)c(SCC(=O)N3CCCc4ccccc43)nc2s1	n	n	n	n	46	n
N#CC1=C(N)OC2=C(CC/C2=C\c2ccccc2)C1c1ccccc1 (stereo not drawn)	n	n	n	n	27	48
C[C@H]1[C@H](NC(=O)c2ccc(Cl)c(C(F)(F)F)c2)CC[C@@]23CCCN2C(=O)CCC[C@@H]13	x	n	n	x	n	x
C=C1[C@@H](CCO)N(S(=O)C(C)(C)C)C[C@@H]1C (stereo partly drawn)	x	n	n	x	n	x
CCCN1CNC(=S)N(CC2CCCO2)C1 (stereo not drawn)	n	n	n	n	66.5	n
CCCN(CCC)Cc1cc(=O)oc2cc(C)c(C)cc12	x	n	n	x	n	x
COCc1cc(=O)n2[nH]c(-c3ccsc3-n3c(C)ccc3C)cc2n1	n	72.2	36.5	n	45.5	n
CC(=O)Nc1c(O)nc(SCC(=O)Nc2c(C)cccc2C)[nH]c1=O	n	n	n	n	57	25
COC(=O)[C@]12C[C@H](CC(=O)NCc3ccccc3)C(=O)N(Cc3cccc4ccccc34)C1=C[C@H](C(C)C)O[C@@H]2C1CC1	x	n	n	x	n	x
CCn1cc(C(=O)N[C@@H](CCSC)C(=O)NCCO)c(=O)c2cc3c(cc21)OCO3	n	n	n	n	n	x
Cc1ccc(N2C(=O)C3C4C=CC(CNC(=S)Nc5ccc(Cl)cc5)(O4)C3C2=O)cc1 (stereo not drawn)	n	n	n	n	84.8	28.7
Cc1ccc(CNC(=O)CSc2c3c(nc4cc(Cl)ccc24)CCCC3)o1	n	n	n	n	60	n
CC(C)C[C@H]1CNC(=S)N1C[C@H]1CCCN1C[C@H](CC(C)C)N1C[C@H](Cc2ccc(O)cc2)N(CC2CCCCC2)C1=S	x	n	n	x	n	x
COc1ccc2c(c1)CC/C(=C/c1ccco1)C2=O	n	n	n	n	n	x
O=C(CSc1nccc(=O)[nH]1)Nc1cccc(S(=O)(=O)N2CCOCC2)c1	n	n	n	n	45.0	31.7
CCOC(=O)C1=C(CSc2nc(-c3ccccc3)ccc2C#N)OC(N)=C(C#N)C1c1ccccc1 (stereo not drawn)	n	n	n	n	n	x
CCCCn1c(=O)[nH]c2nc3cc(N)ccc3nc2c1=O	n	n	n	n	149	143
Cc1cccc(OCCCN2CCC(C(O)(c3ccccc3)c3ccccc3)CC2)c1	x	n	n	x	n	x
CC(C)(C)Sc1ccc(N)nc1	n	n	n	n	36	n
Cc1ccccc1CN[C@@H]1CC[C@@]23CCCN2C(=O)CCC[C@H]3C1	x	n	n	x	n	x
OC(c1ccc(Cl)c(F)c1)c1ncc(-c2cccc(C(F)(F)F)c2)[nH]1 (stereo not drawn)	x	n	n	x	n	x
COc1cccc(CO[C@H]2C=C[C@@H](c3ccccc3)O[C@@H]2COC(C)=O)c1	x	n	n	x	n	x
CCCCC(=O)OCC(=O)C1(O)Cc2c(O)c3c(c(O)c2C(OC2CC(NC(=O)C(F)(F)F)C(O)C(C)O2)C1)C(=O)c1c(OC)cccc1C3=O (stereo not drawn)	x	n	n	n	25	n

High-throughput results as filed in PubChem BioAssay.
